In PubChem BioAssay AID687014 (The Scripps Research Institute Molecular Screening Center, 2013):
About 6,800 (1.8%) of roughly 370,000 compounds were called active. For the sample, actives were picked, then their nearest neighbours and some compounds at random. Unmarked numbers belong to inactive results.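 The calls were made as follows: active = activation above a cutoff set at the mean of all screened compounds plus 3 SD (cut at about 10% in these data); inactive = the rest.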

These compounds were tested on Nuclear hormone receptor DAF-12 (Heterodera glycines), GAL4 fusion (assay: H. glycines DAF-12 receptor agonists, primary screen, cell-based, luminescence, HEK293, GAL4 fusion, UAS-luciferase (AID 687014;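 also: 0% = DMSO wells and 100% = sodium butyrate wells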)). Conditions: HEK293 GAL4-hgDAF12 UAS-luciferase reporter, agonist luminescence; at 6.8 µM; stronger effect = higher value; normalized to butyrate control.

| SMILES | activation |
| --- | --- |
| COC(=O)C1=C(C)N(Cc2cccc(C(F)(F)F)c2)C(=NCc2ccccc2)NC1c1ccccc1C(F)(F)F (stereo unspecified) | -1.64% |
| CCOC(=O)/C=C/c1ccccc1O | 2.77% |
| Cc1ccccc1C(=O)NC(=S)NC1CC1 | 0.72% |
| COc1ccc(CC(=O)NCc2nnc(SCC(=O)Nc3ncc(C)s3)n2C)cc1 | 3.07% |
| CC(CCN1CCC(C(O)(c2ccccc2)c2ccccc2)CC1)Oc1ccc(Cl)cc1 (stereo unspecified) | -0.38% |
| COc1cc(/C=C(\C#N)c2nc3c(s2)CC(C)CC3)ccc1O (stereo unspecified) | 13.1% (active) |
| O=c1oc(/C=C/c2ccccc2)nc2ccccc12 | 16% (active) |
| CCCC[C@H](C(=O)N(CC)c1ccccc1)[C@@H](O)c1ccc2ccccc2c1 | -1.89% |
| COc1cccc(CNC(=O)[C@H]2CCCN2C(=O)[C@H]2CCCN2C(=O)C2CCCCC2)c1 | -1.24% |
| C/C(=N\NC(=O)c1ccccc1F)c1ccccn1 | 10.8% (active) |
| COC(=O)C1CN(Cc2cn(Cc3ccc(F)cc3)nn2)CCS(=O)(=O)N1Cc1ccc(Cl)cc1 (stereo unspecified) | -1.71% |
| COc1ccc(-c2csc(Nc3ccccn3)n2)cc1 | 16.9% (active) |
| COc1ccc(C2=CN(Cc3ccccc3)C(c3ccc(OC)cc3)CC2=O)cc1 (stereo unspecified) | 1.21% |
| Cc1ccccc1NC(=O)Cn1nnc(-c2ccccc2F)n1 | -1.63% |
| COc1ccc(CNC(=O)COc2ccccc2C(=O)c2cnn(-c3ccccc3)c2)cc1OC | 13.4% (active) |
| C#CCN([C@H](C(=O)OC)C(C)CC)S(=O)(=O)c1ccccc1Br (stereo partly specified) | 0.28% |
| Cc1cccc(N2C(=O)SC(N(CC(=O)O)c3cccc(C)c3)C2=O)c1 (stereo unspecified) | 2.06% |
| COc1ccc(N2CCN(CCNS(=O)(=O)c3ccc([N+](=O)[O-])cc3)CC2)cc1 | -4.01% |
| CCOC(=O)c1cc(S(=O)(=O)NCCc2ccc(OC)c(OC)c2)cn1C | 0.63% |
| O=C(NCc1ccccc1Cl)c1ccc2c(=O)n(CC3CCCO3)c(=S)[nH]c2c1 (stereo unspecified) | 1.69% |
| CN1CCCc2nc(-c3ccccc3)ccc21 | 7.25% |
| Cc1ccc(CSc2nnc(SCC(=O)NN=Cc3cc(Br)ccc3F)s2)cc1 | 6.25% |
| CN(C)CC(=O)N[C@@H]1C[C@@H]2O[C@H](CO)CC[C@@H]2O[C@@H]1CCc1ccc(C#Cc2ccccc2)cc1 | -6.4% |

| SMILES | activation |
| --- | --- |
| Cc1[nH]c2ccccc2c1CC(=O)Nc1ccc(Nc2cccnc2)c(-c2cccc(Cl)c2)c1 | -1.25% |
| CC(=O)NC(c1ccccc1)c1nc(-c2cccc(C(C)C)c2)cs1 (stereo unspecified) | 1.94% |
| Cn1c(CNc2nc(-c3ccccc3)cs2)nnc1SCC(=O)c1ccccc1 | -0.81% |
| COc1cccc(C(O)Cc2nc3ccccc3n2C)c1OC (stereo unspecified) | 3.91% |
| CSCCC(NC(=O)c1ccco1)C(=O)NCCc1ccc(F)cc1 (stereo unspecified) | 0.46% |
| O=[N+]([O-])c1cc(C(F)(F)F)ccc1NN=C1CCCC1 | 0.04% |
| O=C(OCCN1CCOCC1)C1(c2ccccc2)CCCCC1 | -2.44% |
| O=C(CNS(=O)(=O)c1ccccc1F)N1CCN(c2ccccn2)CC1 | 0.61% |
| Cn1c(CC2Sc3ccccc3NC2=O)nnc1SCC(=O)c1ccc(Cl)cc1 (stereo unspecified) | 2.7% |
| CCOC(=O)N1CCN(Cc2oc(CO)cc(=O)c2O)CC1 | 1.66% |
| O=C(NCc1ccccc1)[C@@H]1CCCN1C(=O)[C@@H](NS(=O)(=O)c1ccc(F)cc1F)C1CCCCC1 | -0.9% |
| C=CCN(C(=O)[C@@H](CCCC)[C@@H](O)c1ccc(Cl)cc1)c1ccccc1 | 1.69% |
| COc1ccc2nc3n(c(=O)c2c1)-c1ccc(Cl)cc1C(=O)NC3Cc1ccccc1 (stereo unspecified) | -2.62% |
| COc1ccc(C2Nc3ccccc3C(=O)N2c2ccc(Cl)cc2)cc1Cn1cc([N+](=O)[O-])cn1 (stereo unspecified) | 15.2% (active) |
| CC(C)CSc1nnc(-c2cccnc2)n1Cc1ccccc1 | 0.98% |
| O=C(N/N=C/c1ccsc1)c1cc(O)cc(O)c1 | 2.1% |
| FC(F)(F)c1cccc(-c2nc3ccccc3n2C(c2ccccc2)c2nc3ccccc3[nH]2)c1 (stereo unspecified) | 10.7% (active) |
| CSc1nc2nc3c(c(=O)n2[nH]1)CCC3 | -0.35% |
| O=S1(=O)c2ccc(Br)cc2OC[C@@H](Cc2ccccc2)N1Cc1cn(Cc2ccco2)nn1 | -2.95% |
| Cc1ccc(C)c(C(C)NC(=O)C2CCCO2)c1 (stereo unspecified) | -0.46% |
| O=C(NCc1ccccc1)[C@H]1CCCN1C(=O)[C@H]1CCCN1C(=O)c1cc(F)cc(F)c1 | -0.18% |
| Cc1cccc(NC(=O)C[C@H]2CC[C@H]3[C@@H](COc4ccc(NC(=O)Nc5ccccc5)cc4C(=O)N3C)O2)c1 | -1.77% |
| CS(=O)(=O)N1CCN(c2cccc(Cl)n2)CC1 | -0.95% |

| SMILES | activation |
| --- | --- |
| Cn1c(=NC(=O)c2ccco2)sc2cccc(F)c21 | 20.1% (active) |
| Cc1cc(NS(=O)(=O)c2ccc(NC(=O)CSc3nnc(SCc4ccc(F)cc4)s3)cc2)nc(C)n1 | 1.18% |
| Clc1ccc(Nc2ccc3ccccc3n2)cc1 | 19.3% (active) |
| COCCNC(=O)Cn1cc2c(n1)CCCCC2 | 0.5% |
| COc1ccc(C2=NN(C(=O)c3ccccc3C(=O)O)C(c3ccccc3O)C2)cc1 (stereo unspecified) | 16.4% (active) |
| CCC(=O)Nc1ccc2c(c1)C(=O)N(C)[C@@H]1CC[C@@H](CC(=O)NCCc3ccccc3)O[C@H]1CO2 | 0.93% |
| CC(=O)OC[C@@H]1CN(Cc2ccccc2)C[C@H](n2cnc3c(NCc4ccco4)ncnc32)O1 | 1.43% |
| COc1ccccc1Oc1ccc(N/C=C2/CCCC2=O)cc1 | 2.59% |
| CCOC(=O)c1cc(-c2ccc(Cl)s2)nc2c1c(C)nn2C | -0.72% |
| O=[N+]([O-])c1ccc2oc(-c3cccc(O)c3)nc2c1 | 19.1% (active) |
| c1cncc(CNc2ccnc(-c3ccc4c(c3)OCO4)n2)c1 | 8.09% |
| c1coc(CCNc2ncnc3ccc(-c4ccc5c(c4)OCO5)cc23)c1 | -2.33% |
| O=C(Nc1ccccc1Cl)/C(Cl)=C(\Cl)S(=O)c1ccccc1 (stereo unspecified) | -20.1% |
| CC(=O)Nc1cccc(C(=O)OCC(=O)NCc2cc(C)c(O)c(C)c2)c1 | 3.44% |
| CC(C)N(Cc1nnc(-c2ccc(Cl)cc2)o1)C(=O)C1=COCCO1 | 0.6% |
| NC(=O)c1ncn([C@@H]2O[C@H](C(=O)O)[C@@H](O)[C@H]2O)n1 | 1.3% |
| O=C1NC[C@H](CCCCN2C[C@H](Cc3ccc(O)cc3)N(CCc3ccccc3)C(=O)C2=O)N(CCc2ccccc2)C1=O | -1.46% |
| O=C(CCSc1ccccc1)N1CCN(c2ccccc2F)CC1 | 14.2% (active) |
| CC(C)CNc1cccc2c1S(=O)(=O)N[C@H](CC(C)C)CO2 | 3.06% |
| CC(C)C(=O)Nc1c(C(=O)c2ccc(F)cc2)oc2ccccc12 | -0.79% |
| COc1ccc(NC2=CC(=S)NC(C)(C)C2)cc1 | 1.03% |
| COC(=O)[C@]12C[C@H](CC(=O)NCCCN3CCCC3=O)C(=O)N(CCc3ccc(OC)c(OC)c3)C1=C[C@H](COCc1ccccc1)O[C@@H]2C | 4.36% |
| CCCCNC(=O)C[C@@H]1C(=O)N(CCc2ccc(Cl)cc2)C2=CCCC[C@]21C(=O)OCC | -1.77% |

| SMILES | activation |
| --- | --- |
| Cc1ccccc1Nc1nc(-c2cccnc2)cs1 | 17.6% (active) |
| CCn1c(SCC(C)=O)nc2sc3c(c2c1=O)CCCC3 | -0.6% |
| Cn1c(=NC(=O)c2cnccn2)sc2ccccc21 | 9.34% |
| Cc1cc2c(=O)n(CC(=O)NCC(=O)Nc3ccc(C(C)C)cc3)cnc2s1 | 1.17% |
| COc1ccc(CN2C(=O)N3Cc4cc(OC)ccc4C3CS2(=O)=O)cc1 (stereo unspecified) | -2.75% |
| O=C(NCc1cccc(CNC(=O)Nc2cccc(O)c2)c1)Nc1cccc(O)c1 | -0.42% |
| COC(=O)[C@]12C[C@H](CC(=O)NCc3ccc(C)o3)C(=O)N(CCC3=CCCCC3)C1=C[C@H](C(C)(C)C)O[C@@H]2C | 1.5% |
| CN(C)c1ccc(NC(=O)c2ccncc2)c2ccccc12 | -2.36% |
| O=C(COC(=O)c1ccco1)Nc1ccc(Cl)cn1 | 0.37% |
| CNS(=O)(=O)c1ccc(NC(=O)Nc2ccc3c(c2)OCO3)cc1 | 18.5% (active) |
| COC(=O)C1CN(CC(C)C)CCS(=O)(=O)N1Cc1ccc(F)cc1 (stereo unspecified) | -3.03% |
| CCCOc1ccc(C(=O)NCCc2ccccc2)cc1 | 18.9% (active) |
| CCOC(=O)[C@H]1CCC[C@@H](NS(=O)(=O)c2ccc(NC(C)=O)cc2)C1 | 1.29% |
| COc1ccc(-c2cn3ccc(C)cc3n2)cc1 | 14.2% (active) |
| COc1ccc(-n2c(SCC(=O)Nc3ccc4c(c3)OCCO4)nnc2-c2ccc(Cl)cc2)cc1 | -1.31% |
| O=C(Nc1ncccc1O)c1ccc(C(=O)c2ccccc2)cc1 | 85% (active) |
| O=c1c2c(nc3n1CCCCC3)sc1c(O)cccc12 | 12.6% (active) |
| O=C(COC(=O)c1cccc(Cl)c1)NC(=O)NCc1ccccc1 | 0.55% |
| CCNC(=S)NCC | -0.86% |
| COc1ccc(C(=O)C2CCCN(C(=O)c3cc(C)on3)C2)cc1F (stereo unspecified) | -1.33% |
| Cc1nc2c(C(=O)NCc3cccs3)cnn2c(C)c1Cc1ccc(F)cc1 | -1.35% |
| O=C(NNC(=S)NC1CCCCC1)c1ccccc1Cl | -1.15% |
